Compounds without any hit were thinned out: in the full panel of roughly 83,000, 20% have a hit.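 A percent growth of 40 corresponds to 60% growth inhibition; 0 means no net growth; -100 means all cells died. Active threshold: below 10.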 Unmarked numbers belong to inactive results. The source made the active and inactive calls.

What all share (assay): NCI-60 one-dose screen, 48 h (100 = growth as untreated, 0 = no growth, -100 = all killed)
Settings in all cases: 10 µM unless noted

The subject of assay [1] is T-47D breast.
Assay [2] has as its system BT-549 breast.
Assay [3] deals with MDA-MB-435 melanoma.
The test system of assay [4] is SW-620 colon.
Assay [5] deals with MCF7 breast.
The test system of assay [6] is HCT-116 colon.
Assay [7] deals with HCC-2998 colon.
Assay [8] has as its system KM12 colon.

On to `CCn1cc(C(=O)N/N=C/c2cccs2)c(=O)c2cc(F)c(N3CCNC(C)C3)c(F)c21` (stereo not drawn), for which the growth was 77.8% in assay [1]; 61.6% in assay [2]; 92.2% in assay [3]; -16.8% (active) in assay [4]; -77.4% (active) in assay [5]; 94.5% in assay [6]. Besides, the figures for the growth in assay [7] and in assay [8] were 28.6% and 83.5%, respectively.

As for `N#Cc1c(N)nnn1Cc1cc(=O)oc2c1ccc1ccccc12`, the growth in assay [1] is 92.3%; in assay [2], 99.9%; in assay [3], 105%; in assay [4], 97.7%; in assay [5], 92.6%; in assay [6] it was 106%. Further, the results for the growth in assay [7] and in assay [8] were 105% and 103%, respectively.

`N#C/C(=C\c1ccc(-c2ccc(Cl)cc2)o1)C(=O)Nc1ncc(Cc2ccc(Cl)cc2)s1`: the growth was 14.3% in assay [1]; 58.2% in assay [2]; 21.2% in assay [3]; 13.7% in assay [4]; 45.9% in assay [5]; 3.14% (active) in assay [6]. In addition, the growth in assay [7] was 77.5%; in assay [8] it was 36.8%.

Turning to `Nc1nc2c([nH]1)c1[nH]c3ccccc3c1c1[nH]c3ccccc3c21`, the growth in assay [1] was 32.4%; in assay [2], 64.6%; in assay [3], 1.06% (active); in assay [4] it was -31.5% (active); in assay [5], 13.6%; in assay [6], -47.9% (active). In addition, the growth in assay [7] was -70.6% (active); in assay [8], 39.5%.

As to `CN(C)CCCn1c2c(c3ncccc3c1=O)C(=O)c1ccccc1-2`, the growth was 47.8% in assay [1]; 67.3% in assay [2]; 64% in assay [3]; 24% in assay [4]; 11.8% in assay [5]; 11.2% in assay [6]. In addition, the values for the growth in assay [7] and in assay [8] were 63.9% and 40.9%, respectively.

Regarding `COc1ccc2[nH]cc(-c3nc(-c4c[nH]c5ccncc45)cs3)c2c1`, the growth in assay [1] is 61.5%; in assay [2] it was 74%; in assay [3] it was -76.3% (active); in assay [4] it was -61.4% (active); in assay [5], 5.44% (active); in assay [6], -62% (active). Besides, the growth in assay [7] is -45.8% (active); in assay [8] it was 21.1%.

As to `C1=C(N2CCCC2)CCC1`, the growth was 104% in assay [1]; 113% in assay [2]; 95.1% in assay [3]; 101% in assay [4]; 91% in assay [5]; 102% in assay [6]. The growth in assay [7] is 110%; in assay [8] it was 109%.

In the case of `C#CCOc1ccc2ncnc(Nc3cccc(NC(=O)C=C)c3)c2c1`, the growth in assay [1] is 70.6%; in assay [2], 46.6%; in assay [3] it was 69.1%; in assay [4] it was 90.3%; in assay [5] it was 60.5%; in assay [6], 74.4%. The growth was 90.8% in assay [7] and 83.5% in assay [8].

Turning to `CC1(C)c2[nH]c3ccccc3c2C[C@]2(C)[C@H]3CC=C4[C@@H]5C[C@@](C)(C(N)=O)CC[C@]5(C)CC[C@@]4(C)[C@]3(C)CC[C@@H]12`, the growth was 9.07% (active) in assay [1]; 58.7% in assay [2]; 59.3% in assay [3]; 61.2% in assay [4]; 29.3% in assay [5]; 40.9% in assay [6]. Moreover, the growth was 69.6% in assay [7] and 58.2% in assay [8].

For the compound `COC(C(=O)[C@@H](O)[C@@H](C)O)[C@@H]1Cc2cc3cc(O[C@H]4C[C@@H](O[C@H]5C[C@@H](O)[C@H](O)C(C)O5)[C@H](O)C(C)O4)c(C)c(O)c3c(O)c2C(=O)[C@H]1O[C@H]1C[C@@H](O[C@H]2C[C@@H](O[C@H]3C[C@@H](O)[C@H](OC)C(C)O3)[C@@H](O)C(C)O2)[C@H](O)C(C)O1` (stereo partly drawn), the growth in assay [1] is -0.919% (active); in assay [2] it was -22.9% (active); in assay [3] it was -54.2% (active); in assay [4] it was 11.3%; in assay [5], 6.29% (active); in assay [6], 12.1%. The growth was 1.1% (active) in assay [7] and 13.7% in assay [8].

On to `CCCNC(=O)Oc1ccc(/C(=C(/C)Cc2ccc(OC)cc2)c2ccc(OCCCN(C)C)cc2)cc1`, for which the growth in assay [1] was 70.2%; in assay [2] it was 91.6%; in assay [3] it was 80.3%; in assay [4], 97.1%; in assay [5], 36.3%; in assay [6] it was 59.5%. In addition, the growth is 77.7% in assay [7] and 84.1% in assay [8].

With `COC1=CC(c2ccc[nH]2)=N/C1=C\c1[nH]c(C)c(C(=O)OCc2ccccc2)c1C`, the growth in assay [1] is -73.4% (active); in assay [2] it was -13.8% (active); in assay [3] it was -69.7% (active); in assay [4], -25.5% (active); in assay [5], -76.3% (active); in assay [6], -75.4% (active). The growth is -54.5% (active) in assay [7] and -71.3% (active) in assay [8].

For the compound `C#CCOc1cccc(Nc2ncnc3ccc(NC(=O)CCl)cc23)c1`, the growth in assay [1] was -39.1% (active); in assay [2] it was -68.9% (active); in assay [3], -2.66% (active); in assay [4] it was -27.1% (active); in assay [5], -20.1% (active); in assay [6], -51.3% (active). Also, the growth is -61.9% (active) in assay [7] and -51.4% (active) in assay [8].

As for `Cn1cccc1C(=O)C1C(c2cccc([N+](=O)[O-])c2)C2C3CCCCC3CN2C12C(=O)Nc1ccc(Cl)cc12` (stereo not drawn), the growth in assay [1] is 36.7%; in assay [2] it was 53.6%; in assay [3] it was 56.3%; in assay [4], 54.7%; in assay [5], 34.1%; in assay [6], 14.9%. The growth is 64.5% in assay [7] and 42.3% in assay [8].

As to `COP(=O)(OC)C(C)(C)CC(=O)CC(C#N)(C#N)C(C#N)C#N`, the growth is 106% in assay [1]; 96.2% in assay [2]; 104% in assay [3]; 104% in assay [4]; 92.1% in assay [5]; 92.4% in assay [6]. Besides, the growth was 92.6% in assay [7] and 104% in assay [8].

As for `O=C1c2cccnc2C(=O)c2c1c(C(=O)NCCCN1CCCCC1)c1ccccn21`, the growth was -48.6% (active) in assay [1]; 13.7% in assay [2]; -80.5% (active) in assay [3]; -66% (active) in assay [4]; -49.5% (active) in assay [5]; -57.6% (active) in assay [6]. The growth in assay [7] was -56.7% (active); in assay [8] it was -17.8% (active).
